Source: PubChem BioAssay (NCI)
The panel holds about 79,000 compounds, 15% with a hit somewhere; the sample as a whole holds those more often. The source made the active and inactive calls. Cut-off read from the data, not from the text of the source: active = growth inhibition above about 70%; inactive = the rest.

Assays:
[1] = NCI Yeast Anticancer Drug Screen. Data for the rad52 strain (AID 147);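 note: 0% = growth of vehicle-treated control cultures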; details: S. cerevisiae rad52 mutant growth inhibition, hits give high values
Procedure, shortened: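 Inhibition of yeast growth, referenced to vehicle controls, was the measured output for a strain with defective DNA damage repair.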

[2] = NCI Yeast Anticancer Drug Screen. Data for the wt1 strain (AID 149);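 note: 0% = growth of vehicle-treated wt1 cultures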; details: S. cerevisiae wt1 strain (SPY 50644) growth inhibition, hits give high values
Procedure, shortened: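 Compounds are added to wt1 yeast cultures. Growth is then measured. Inhibition is expressed relative to vehicle-treated controls.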

[3] = NCI Yeast Anticancer Drug Screen. Data for the mgt1 strain (AID 153); details: S. cerevisiae mgt1 mutant growth inhibition, hits give high values
Procedure, shortened: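 In the mgt1 strain, test compounds were added and growth inhibition was determined relative to vehicle-treated controls.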

[4] = NCI Yeast Anticancer Drug Screen. Data for the rad50 strain (AID 155);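 note: 0% = growth of vehicle-only cultures of the same strain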; details: S. cerevisiae rad50 strain growth inhibition, hits give high values
Procedure, shortened: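 Inhibition values express reduced yeast growth in compound-treated cultures relative to vehicle-treated controls.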

[5] = NCI Yeast Anticancer Drug Screen. Data for the mec2-1 strain (AID 157); details: S. cerevisiae mec2-1 strain, hits give high values
Procedure, shortened: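 Each compound was tested on mec2-1 yeast, a strain altered in DNA damage repair or cell cycle control. Growth inhibition is reported relative to vehicle.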

[6] = NCI Yeast Anticancer Drug Screen. Data for the rad14 strain (AID 159);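 note: 0% = growth of vehicle-treated control cultures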; details: S. cerevisiae rad14 strain growth inhibition, hits give high values
Procedure, shortened: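 A mutant yeast strain defective in DNA damage repair is treated with compound; inhibition of its growth is scored against untreated, vehicle-exposed cultures.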

[7] = NCI Yeast Anticancer Drug Screen. Data for the sgs1 mgt1 strain (AID 161);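 note: 0% = growth of cultures given vehicle only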; details: S. cerevisiae sgs1 mgt1 strain, hits give high values
Procedure, shortened: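 Inhibition of yeast growth, normalised to vehicle-treated controls, is reported for a strain bearing genetic alterations in DNA damage repair.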

[8] = NCI Yeast Anticancer Drug Screen. Data for the CLN2oe strain (AID 163);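 note: 0% = growth of vehicle-only control cultures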; details: S. cerevisiae CLN2oe strain, hits give high values
Procedure, shortened: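 First, the altered yeast strain was treated with each compound; second, its growth was measured; finally, inhibition was derived by comparison with vehicle controls.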

[9] = NCI Yeast Anticancer Drug Screen. Data for the cln2 rad14 strain (AID 165);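 note: 0% = growth equal to vehicle treated cultures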; details: S. cerevisiae cln2 rad14 strain, hits give high values
Procedure, shortened: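 Test compounds were added to cln2 rad14 yeast cultures; inhibition of growth was then determined by comparison with vehicle treatment.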

[10] = NCI Yeast Anticancer Drug Screen. Data for the bub3 strain (AID 167); details: S. cerevisiae bub3 mutant strain, hits give high values
Procedure, shortened: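 Steps: expose the mutant yeast strain to compound; grow alongside vehicle-treated cultures; measure growth; express inhibition against the vehicle cultures.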

[11] = NCI Yeast Anticancer Drug Screen. Data for the wt2 strain (AID 169);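 note: 0% = growth of vehicle-treated yeast cultures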; details: S. cerevisiae wt2 strain growth inhibition, hits give high values
Procedure, shortened: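 The panel's yeast strains carry defined changes in DNA repair or cell cycle genes. Each strain is grown with compound, and growth loss is scored relative to vehicle.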

[12] = NCI Yeast Anticancer Drug Screen. Data for the sgs1 strain (AID 173);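 note: 0% = growth of vehicle-only control cultures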; details: S. cerevisiae sgs1 mutant, hits give high values
Procedure, shortened: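 Vehicle-treated cultures served as reference for growth inhibition of a yeast strain altered in DNA damage repair or cell cycle control after compound exposure.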

[13] = NCI Yeast Anticancer Drug Screen. Data for the mlh1 rad18 strain (AID 175); details: S. cerevisiae mlh1 rad18 strain growth inhibition, hits give high values
Procedure, shortened: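 Inhibition values reflect reduced growth of mutant yeast versus vehicle-treated controls following compound exposure; the mutations affect DNA damage repair.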

[14] = NCI Yeast Anticancer Drug Screen. Data for the rad18 strain (AID 177); details: S. cerevisiae rad18 mutant growth inhibition, hits give high values
Procedure, shortened: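 Steps: expose repair-mutant yeast to compound; measure growth; express as inhibition relative to vehicle control.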

[15] = NCI Yeast Anticancer Drug Screen. Data for the rad50EPP+ strain (AID 151);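 note: 0% = growth of vehicle-treated control cultures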; details: S. cerevisiae rad50 mutant strain, hits give high values
Procedure, shortened: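 Genetically defined yeast (rad50EPP+, DNA damage repair alteration) is grown with compound, and inhibition of growth is expressed relative to vehicle-treated controls.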

[16] = NCI Yeast Anticancer Drug Screen. Data for the mlh1 strain (AID 171);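 note: 0% = growth of vehicle-treated control cultures of the same strain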; details: S. cerevisiae mlh1 strain growth inhibition, hits give high values
Procedure, shortened: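 Inhibition values reflect reduced yeast growth in the presence of compound, referenced to vehicle controls, using a strain chosen for its alteration in DNA repair or cell cycle control.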

[17] = at 5.0 µM (retest, dose inferred, filed as 0.5)
[18] = at 50.0 µM (retest, dose inferred, filed as 5.0)

Measured: growth inhibition

CC(C)(C)c1ccc2c(c1)C(=O)c1ccccc1C2=O
active: [10]; at 33.0 µM 78% | [10]; [18] 85% | [10]; at 50.0 µM 89% | [10]; at 100.0 µM 91%
inactive: [1]; at 1.2 µM -9% | [1]; at 3.7 µM -13% | [1]; at 11.0 µM -15% | [1]; at 33.0 µM -6% | [1]; at 100.0 µM 4% | [2]; at 1.2 µM 0% | [2]; at 3.7 µM 12% | [2]; at 11.0 µM 14% | [2]; at 33.0 µM 12% | [2]; at 100.0 µM 15% | [3]; at 1.2 µM -3% | [3]; at 3.7 µM -9% | [3]; at 11.0 µM -7% | [3]; at 33.0 µM -7% | [3]; at 100.0 µM -4% | [4]; at 1.2 µM -17% | [4]; at 3.7 µM -18% | [4]; [17] 14% | [4]; at 11.0 µM -19% | [4]; at 33.0 µM 8% | [4]; [18] 5% | [4]; at 50.0 µM -2.85% | [4]; at 100.0 µM 6% | [5]; at 1.2 µM -6% | [5]; at 3.7 µM -6% | [5]; [17] 8% | [5]; at 11.0 µM -6% | [5]; at 33.0 µM -9% | [5]; [18] 8% | [5]; at 50.0 µM -17.9% | [5]; at 100.0 µM -5% | [6]; at 1.2 µM 1% | [6]; at 3.7 µM -13% | [6]; at 11.0 µM -6% | [6]; at 33.0 µM 2% | [6]; at 100.0 µM 13% | [7]; [17] 9% | [7]; [18] 20% | [7]; at 50.0 µM 0.45% | [8]; at 1.2 µM -11% | [8]; at 3.7 µM -12% | [8]; at 11.0 µM -14% | [8]; at 33.0 µM -13% | [8]; at 100.0 µM -12% | [9]; [17] -7% | [9]; [18] 0% | [9]; at 50.0 µM -6.45% | [10]; at 1.2 µM 4% | [10]; at 3.7 µM 24% | [10]; [17] 25% | [10]; at 11.0 µM 65% | [11]; at 1.2 µM 1% | [11]; at 3.7 µM 6% | [11]; at 11.0 µM 10% | [11]; at 33.0 µM 10% | [11]; at 100.0 µM 25% | [12]; at 1.2 µM -13% | [12]; at 3.7 µM -7% | [12]; at 11.0 µM 0% | [12]; at 33.0 µM 5% | [12]; at 100.0 µM 17% | [13]; [17] 5% | [13]; [18] 26% | [13]; at 50.0 µM -4.9% | [14]; at 1.2 µM -11% | [14]; at 3.7 µM -9% | [14]; at 11.0 µM -6% | [14]; at 33.0 µM -6% | [14]; at 100.0 µM -14%

Oc1ccc(C2(c3ccc(O)cc3)CCCC2)cc1
inactive: [1]; at 1.2 µM -31% | [1]; at 3.7 µM -23% | [1]; at 11.0 µM 15% | [15]; at 1.2 µM -40% | [15]; at 3.7 µM -50% | [15]; at 11.0 µM -44% | [15]; at 33.0 µM -50% | [15]; at 100.0 µM -4% | [3]; at 1.2 µM -23% | [3]; at 3.7 µM -6% | [3]; at 11.0 µM 37% | [4]; at 1.2 µM 3% | [4]; at 3.7 µM 4% | [4]; [17] 16% | [4]; at 11.0 µM 34% | [5]; at 1.2 µM -26% | [5]; at 3.7 µM -16% | [5]; [17] 8% | [5]; at 11.0 µM 32% | [6]; at 1.2 µM 1% | [6]; at 3.7 µM -16% | [6]; at 11.0 µM 29% | [7]; [17] 9% | [7]; [18] 53% | [8]; at 1.2 µM -12% | [8]; at 3.7 µM 16% | [8]; at 11.0 µM 48% | [9]; [17] 44% | [10]; at 1.2 µM -24% | [10]; at 3.7 µM -22% | [10]; [17] 16% | [10]; at 11.0 µM 27% | [11]; at 1.2 µM -54% | [11]; at 3.7 µM -30% | [11]; at 11.0 µM -18% | [16]; at 1.2 µM -33% | [16]; at 3.7 µM -26% | [16]; at 11.0 µM 46% | [12]; at 1.2 µM -20% | [12]; at 3.7 µM -17% | [12]; at 11.0 µM 11% | [13]; [17] 35% | [14]; at 1.2 µM -11% | [14]; at 3.7 µM 7% | [14]; at 11.0 µM 60%
active: [1]; at 33.0 µM 98% | [1]; at 100.0 µM 98% | [3]; at 33.0 µM 97% | [3]; at 100.0 µM 98% | [4]; at 33.0 µM 98% | [4]; [18] 99% | [4]; at 50.0 µM 90.5% | [4]; at 100.0 µM 98% | [5]; at 33.0 µM 98% | [5]; [18] 99% | [5]; at 50.0 µM 93.2% | [5]; at 100.0 µM 98% | [6]; at 33.0 µM 98% | [6]; at 100.0 µM 98% | [7]; at 50.0 µM 92.1% | [8]; at 33.0 µM 99% | [8]; at 100.0 µM 98% | [9]; [18] 99% | [9]; at 50.0 µM 89.5% | [10]; at 33.0 µM 98% | [10]; [18] 98% | [10]; at 50.0 µM 92.1% | [10]; at 100.0 µM 98% | [11]; at 33.0 µM 98% | [11]; at 100.0 µM 98% | [16]; at 33.0 µM 98% | [16]; at 100.0 µM 98% | [12]; at 33.0 µM 98% | [12]; at 100.0 µM 98% | [13]; [18] 99% | [13]; at 50.0 µM 90% | [14]; at 33.0 µM 98% | [14]; at 100.0 µM 98%

OC(Cc1cccc2ccccc12)CN1CCC(c2ccccc2)CC1 (stereo unspecified)
active: [1]; at 33.0 µM 91% | [1]; at 100.0 µM 97% | [2]; at 100.0 µM 75% | [3]; at 3.7 µM 72% | [3]; at 11.0 µM 81% | [3]; at 33.0 µM 96% | [3]; at 100.0 µM 99% | [4]; at 33.0 µM 86% | [4]; at 50.0 µM 86.7% | [4]; at 100.0 µM 96% | [5]; at 33.0 µM 86% | [5]; at 100.0 µM 97% | [6]; at 1.2 µM 71% | [6]; at 3.7 µM 75% | [6]; at 11.0 µM 89% | [6]; at 33.0 µM 97% | [6]; at 100.0 µM 98% | [7]; at 50.0 µM 71.2% | [8]; at 3.7 µM 74% | [8]; at 11.0 µM 86% | [8]; at 33.0 µM 94% | [8]; at 100.0 µM 97% | [9]; [18] 76% | [9]; at 50.0 µM 74.2% | [10]; at 33.0 µM 79% | [10]; [18] 87% | [10]; at 100.0 µM 97% | [11]; at 11.0 µM 72% | [11]; at 33.0 µM 84% | [11]; at 100.0 µM 97%
inactive: [1]; at 1.2 µM 52% | [1]; at 3.7 µM 66% | [1]; at 11.0 µM 69% | [2]; at 1.2 µM 12% | [2]; at 3.7 µM 28% | [2]; at 11.0 µM 34% | [2]; at 33.0 µM 61% | [3]; at 1.2 µM 64% | [4]; at 1.2 µM 6% | [4]; at 3.7 µM 53% | [4]; [17] 55% | [4]; at 11.0 µM 66% | [4]; [18] 68% | [5]; at 1.2 µM 17% | [5]; at 3.7 µM 26% | [5]; [17] 13% | [5]; at 11.0 µM 50% | [5]; [18] 57% | [5]; at 50.0 µM 45.7% | [7]; [17] 51% | [7]; [18] 41% | [8]; at 1.2 µM 63% | [9]; [17] 58% | [10]; at 1.2 µM 39% | [10]; at 3.7 µM 41% | [10]; [17] 64% | [10]; at 11.0 µM 54% | [10]; at 50.0 µM 69.2% | [11]; at 1.2 µM 50% | [11]; at 3.7 µM 52%
